Compounds without any hit were thinned out: in the full panel of roughly 83,000, 20% have a hit.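 Cell lines were cultured in 96-well plates, exposed to a single compound concentration, and assessed for percent growth 48 hours later.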 Values without a mark were called inactive. The source made the active and inactive calls. Rule for the calls: active = growth percent below 10; inactive = the rest.
Columns and labels:
Assay in all cases: NCI-60 one-dose screen, 48 h (100 = growth as untreated, 0 = no growth, -100 = all killed)
Settings in all cases: 10 µM unless noted
[1] = tested on: HCT-15 colon
[2] = tested on: HT29 colon
[3] = tested on: SNB-75 CNS
[4] = tested on: SNB-19 CNS
[5] = tested on: U251 CNS
[6] = tested on: PC-3 prostate
[7] = tested on: SK-MEL-5 melanoma
[8] = tested on: UACC-62 melanoma
[9] = tested on: LOX IMVI melanoma
[10] = tested on: SK-MEL-28 melanoma

Row | SMILES | growth [1] | growth [2] | growth [3] | growth [4] | growth [5] | growth [6] | growth [7] | growth [8] | growth [9] | growth [10]
1 | NC(N)=Nc1ccc(Oc2cccc(Nc3ccc(Cl)c(C(F)(F)F)c3)c2)cc1 | 79.5% | 49% | 47.4% | 24.8% | -27.6% (active) | 28.3% | 43.9% | 40.1% | -62.4% (active) | 67.7%
2 | NC(N)=Nc1ccc(Nc2cccc(Nc3ccc(Cl)c(C(F)(F)F)c3)c2)cn1 | 68.4% | 29.8% | 45.6% | 4.1% (active) | -43.2% (active) | -24.9% (active) | 34.5% | 24.5% | 13.8% | 40.3%
3 | Cn1ccnc1C(=O)/C=C/c1ccc(NC(=O)c2c(F)c(F)c(F)c(F)c2F)cc1 | 85.9% | 112% | 103% | 98.3% | 99% | 100% | 91.2% | 97.2% | 81.6% | 105%
4 | Cc1c(F)cc(C(N)=O)cc1NCC(=O)Nc1ccc([N+](=O)[O-])cc1 | 94% | 105% | 47.2% | 98.5% | 109% | 89.5% | 95.7% | 84.2% | 84.1% | 103%
5 | COc1ccc(C2CC(c3ccc(Nc4nc(NCCO)nc(N5CCOCC5)n4)cc3)=Nc3c(N)nc(N)nc3N2)cc1 (stereo not given) | 100% | 102% | 86.4% | 102% | 95.5% | 105% | 96.2% | 104% | 103% | 108%
6 | NC(N)=Nc1ccc(Oc2cccc(NC(N)=Nc3ccc(I)cc3F)c2)cn1 | 87.4% | 31.8% | 77.5% | 26.3% | 46.1% | 28.1% | 48.8% | 63% | 12.8% | 71.9%
7 | O=C(CCn1cc[n+](CC(=O)c2ccc(-c3ccccc3)cc2)c1)Nc1cccc2cccnc12 | 96.5% | 70.7% | 45.4% | 61.4% | 61.2% | 55.9% | 81.1% | 58.8% | 82.5% | 67.3%
8 | N=c1c2cc(-c3ccccc3)oc2ncn1/N=C/c1ccc(Cl)cc1 | 56.8% | 98.7% | 88.7% | 86.5% | 66.4% | 82.2% | 91.2% | 90.6% | 63.3% | 82.9%
9 | CC1=NC2=NC(=O)/C(=C3/N=C(C)C=C(c4ccccc4)N3N)NN2C(c2ccccc2)=C1 | 107% | 109% | 116% | 96.3% | 105% | 96.7% | 99.1% | 88.7% | 102% | 109%
10 | Fc1ccc(-c2cc3nc(C(Cl)Cl)nc(-c4ccco4)n3n2)cc1 | 4.34% (active) | -13.4% (active) | 55.7% | 0.644% (active) | -9.36% (active) | -19.2% (active) | 95.9% | 17.2% | 93.5% | -24.5% (active)
11 | Cc1ccc(-c2nn(-c3ccccc3)cc2/C=C/C(=O)c2ccc(NC(=O)CCCCCCC(=O)NO)cc2)cc1 | 68% | 61.4% | 102% | 81.9% | 79.2% | 74.6% | 91.7% | 53.3% | 62.2% | 89%
12 | CCCCCc1ccc(S(=O)(=O)Nc2cc(-c3csc(NC(=O)CN4CCN(C)CC4)n3)ccc2N2CCN(C)CC2)cc1 | -68.4% (active) | -25.3% (active) | 94.7% | 5.25% (active) | -32.9% (active) | 29.6% | -89.9% (active) | -78.4% (active) | -82.9% (active) | -87.3% (active)
13 | Cc1ccc(NC(=O)N[C@@H](Cc2cc(F)cc(F)c2)C(=O)NC2C(=O)N3C[C@H](O)C[C@H]3C(=O)N3CCCC[C@H]3C(=O)N[C@@H](CO)C(=O)N3C[C@H](C)C[C@H]3C(=O)O[C@H]2C)c(F)c1 (stereo not given in full) | 106% | 42.8% | 27.4% | 27.1% | 29.3% | 20% | 21.5% | 30.9% | 28.1% | 47.4%
14 | C=CCN(C)S(=O)(=O)/N=C1\NC(=O)NC1=C(Cl)Cl | -77.2% (active) | 5.89% (active) | 100% | 58.4% | -10.2% (active) | 47% | 91.6% | 32.9% | -88.3% (active) | -83.6% (active)
15 | O=S(=O)(NCCCNc1nccc(-n2cnc3ccccc32)n1)c1ccc(C(F)(F)F)cc1 | 81.8% | 96.3% | 87.2% | 94.2% | 90.8% | 66.7% | 58.8% | 62% | 85.6% | 103%
16 | O=C(NNc1nc2cc(F)ccc2n2c(CN3CCC(O)C3)ccc12)c1cnccn1 (stereo not given) | 25.7% | 23.8% | 51.9% | 22.3% | 19.9% | 25.2% | 4.28% (active) | 0.128% (active) | -0.788% (active) | 25.5%
17 | COc1cc(/C=C2\C(=O)Nc3cc(Cl)ccc32)ccc1OCc1ccc(F)cc1 | 89% | 105% | 104% | 104% | 111% | 87% | 99% | 88.8% | 93.5% | 105%
18 | COc1ccc(-n2c(/C=C3\C(=O)Nc4ccccc43)ccc2CO)cc1 | 89.7% | 105% | 101% | 90% | 95.1% | 96.4% | 94.5% | 83.3% | 94.6% | 101%
19 | COc1cc(-c2nnc(SCc3ccc(O)c4ncccc34)n2-c2ccccc2)cc(OC)c1OC | 12.8% | 16.7% | -6.25% (active) | 9.25% (active) | 4.28% (active) | 15.4% | -62.4% (active) | -37.4% (active) | -22.2% (active) | 17.9%
20 | CC(=O)c1ccc(Nc2nc(SCC(C)C)nc(-c3ccccc3)c2C#N)cc1 | 95.3% | 106% | 93.3% | 38.5% | 32.4% | 104% | 99.7% | 75.3% | 86.9% | 101%
21 | O=C1[C@H]2Cc3c([nH]c4ccccc34)[C@@H](c3ccc(Cl)cc3)N2C(=O)CN1C1CCN(Cc2ccccc2)CC1 | 23.7% | 27.1% | 79.8% | 66.5% | 63.7% | 30.4% | 56.1% | 75.4% | 17.4% | 67.8%
22 | CCO/C=N/C1=C(C#N)C(c2ccc(OC)cc2)c2sc3c(CC)cccc3c2O1 (stereo not given) | 22.4% | 13.1% | -0.25% (active) | 37.8% | 27.3% | 26.9% | 17.6% | 27.6% | 26% | 67.2%
23 | Nc1nc(N)c2c(n1)NC(c1ccc(C(F)(F)F)cc1)CC(c1ccc(Nc3nc(NCCO)nc(N4CCOCC4)n3)cc1)=N2 (stereo not given) | 37.2% | 50.4% | 66% | 84% | 45.6% | 49.2% | 64.6% | 82.2% | 49.7% | 81.7%
24 | COc1ccccc1NCc1cccn1Cc1ccc(F)cc1 | 98.3% | 102% | 104% | 96% | 98.8% | 97.3% | 97.4% | 89.8% | 97% | 97.4%
25 | O=C(NNc1nc2cc(F)c(F)cc2n2c(CN3CC4CNCC4C3)ccc12)c1ncccn1 (stereo not given) | 19.8% | 23.5% | 52.1% | 29.9% | 17.3% | 17.6% | -33.8% (active) | -20.1% (active) | 1.73% (active) | 29.3%
26 | C=CCn1c(SCC(=O)Nc2ccc(C(=O)/C=C/c3ccc(Cl)cc3)cc2)nnc1-c1c[nH]c2ccccc12 | 62.9% | 88.7% | 93.5% | 76.1% | 76.3% | 58.4% | 42.9% | 57.4% | 1.53% (active) | 90.2%
